Measured values taken from ChEMBL document CHEMBL3988442, “University of Dundee, Small-Polar-MMV Screening Library” (2021).
Out of some 69,000 compounds screened, about 950 (1.4%) showed an effect of 50% or more. The sample as a whole holds a higher share of strong results than the screen did.

test system: Mycobacterium tuberculosis; assay: Cornell M. t heat shock assay; assay type: functional, organism-based; set-up: dose or concentration left out as unconfirmed; note: in the data most compounds retested in dose-response had high values

Structure (SMILES)	Percent Effect [%]
Cc1csc2ncc(-c3ccnc(N4CCC[C@@H]4CO)n3)c(=O)n12	-11.68
CC(C)c1nn(C)c(N(C)C)c1CNCc1ccccc1CO.Cl	37.79
Cn1nnc2c1C(COCc1cccnc1)CN(Cc1ccoc1)C2.O=C(O)C(F)(F)F.O=C(O)C(F)(F)F (centres undefined)	-46.31
Cc1ccccc1CN1CCCC1c1cncc(Nc2nncs2)n1 (centres undefined)	103.1
O=C(O)C(F)(F)F.c1csc(CN2CCc3nnc(COc4cncnc4)n3CC2)c1	-24.48
CC(C)CN1CCN(C)C2(CCN(Cc3ccsc3)CC2)C1=O.O=C(O)C(F)(F)F.O=C(O)C(F)(F)F	-18.88
CC(O)CN1CC(C)(C)CN(C(=O)CCc2ccccc2)CC1=O (centres undefined)	50.7
Cc1ccc(-c2cn[nH]c2C2CCCN(c3ccnc(C)n3)C2)cc1 (centres undefined)	19.62
CNC(=O)COC1COC2(CCN(Cc3ccncc3F)CC2)C1.O=C(O)C(F)(F)F (centres undefined)	44.76
COc1cc(F)ccc1C(C(=O)O)N(C)Cc1ccon1 (centres undefined)	98.53
O=C(O)C(F)(F)F.O=S(=O)(C1CC1)N1CCO[C@@H]2CC(COCc3cccnc3)C[C@H]21 (some centres undefined)	22.38
Cc1oncc1C(=O)N[C@@H]1CN(C2CCC2)C[C@@H]2CCCO[C@@H]21.O=C(O)C(F)(F)F	25.58
CCN1CCOCC12CCN(C(=O)Cc1ccccc1)CC2.O=C(O)C(F)(F)F	-16.25
Cc1cc(C)n(CC2CCCCN2CC(=O)Nc2nncs2)n1 (centres undefined)	69.77
Cl.NC(CC1CCCC1)c1ccccc1 (centres undefined)	-17.85
CNC(=O)C1Cn2ccnc2C2(CCN(Cc3cccs3)CC2)O1.O=C(O)C(F)(F)F.O=C(O)C(F)(F)F (centres undefined)	-16.91
CCc1[nH]c2c(CNc3cncc(C(=O)N(C)C)n3)cc(C)cc2c1C	-0.9488
COCC1CC2(CCN(Cc3ccncc3)CC2)CN1C(C)C.O=C(O)C(F)(F)F.O=C(O)C(F)(F)F.O=C(O)C(F)(F)F (centres undefined)	-9.126
COCc1nc2cc(NCc3ccncc3)ccc2o1	47.84
Cc1nc(C)n(CC2CCCN2Cc2nc3ccccc3c(=O)[nH]2)n1 (centres undefined)	-31.26
CC(=O)Nc1nccn1Cc1ccccc1Cl	63.7
CC(C)NC(=O)[C@H]1C[C@@H]2CN(C(=O)NCCc3ccccc3)C[C@H]1O2	-3.811
Cc1cccc(CN2CCCC3(CCN(C4CCSCC4)C3)C2=O)c1 (centres undefined)	68.24

Structure (SMILES)	Percent Effect [%]
CSc1ccc(CNC(c2ccccc2F)c2nccn2C)cc1.Cl (centres undefined)	112.7
CC(=O)N1C[C@@H]2CC[C@H](C1)N(S(=O)(=O)c1ccc(F)cc1Cl)C2	10.85
CS(=O)(=O)N[C@@H]1CN(C(=O)c2cccnc2)[C@@H]2CCCO[C@@H]21.O=C(O)C(F)(F)F	-22.75
CCS(=O)(=O)N1CCC2(CCCN(Cc3ccc(F)c(F)c3)C2=O)C1 (centres undefined)	-4.443
c1ccc(C2CCN(c3cncc(-n4cccn4)n3)CC2)cc1	-1.073
CC(NC(=O)c1cccc(CN2CCN(C)CC2)c1)c1ccccn1 (centres undefined)	-15.12
Cc1cccc(CN2C[C@@H](C)[C@@]3(CCN(CC(=O)N(C)C)C3=O)C2)c1.O=C(O)C(F)(F)F	-6.766
Cc1cc(C)n(CC2CCCN2CCS(=O)(=O)c2ccccc2)n1 (centres undefined)	25.73
Cc1nn(CC(=O)Nc2cccc(F)c2)c(N)c1C#N	4.908
O=C(O)C(F)(F)F.c1cncc(-c2ccc3c(c2)C2(CC3)CCN(c3nncs3)CC2)c1	12.31
COCCNS(=O)(=O)c1cccc2c1CN(C(=O)c1ccccc1)CC2	-0.08173
Cc1cnn(CC2CCCN2Cc2nccn2CC(F)(F)F)c1 (centres undefined)	101.7
CNC(=O)c1cccc(CNC(C)c2ccc(F)cc2N(C)C)c1 (centres undefined)	101.5
Cc1ccc(C(C)NC(=O)Cc2c(C)nc3cc(=O)[nH]n3c2C)s1 (centres undefined)	66.66
CO[C@H]1CCN(Cc2cccs2)[C@@H]2CN(Cc3ccncc3)C[C@H]12.O=C(O)C(F)(F)F.O=C(O)C(F)(F)F.O=C(O)C(F)(F)F	0.7697
CC(C)Oc1ccc(C(=O)Cn2cnnc2[S+](C)[O-])cc1 (centres undefined)	17.53
Cc1cccc(CN2CCC(Cc3ccccc3F)CC2)n1	100.5
CCc1cnc(CN(C)C2CCN(CCc3cccs3)C2)o1 (centres undefined)	-5.267
COc1cccc(COCC(O)CN(C)c2ccc(C)cc2C)c1 (centres undefined)	-34.76
Cc1noc(C)c1CN1CCc2ncnc(-c3cccnc3)c2CC1.O=C(O)C(F)(F)F.O=C(O)C(F)(F)F	12.88
Cc1cc(C)n(-c2cncc(NCCNC(=O)C(C)C)n2)n1	-20.98
COc1coc(C(=O)Nc2nc(-c3ccccn3)cs2)cc1=O	1.222
Clc1ccccc1C1(c2ccnc(C3CC3)n2)CCNCC1	-18.26

Structure (SMILES)	Percent Effect [%]
O=C(O)C(F)(F)F.c1coc(CN2CCCn3c(nnc3Cn3cccn3)C2)c1	-27.42
CCOCC1CN(c2ccncn2)Cc2cnn(CC3CC3)c21.O=C(O)C(F)(F)F.O=C(O)C(F)(F)F (centres undefined)	-24.31
Cc1cccc(CNC(CN2CCN(C)CC2)c2ccccc2)c1 (centres undefined)	-9.551
O=C(O)C(F)(F)F.c1csc(NCc2n[nH]c3c2CCN(CC2CC2)C3)n1	-23.28
CN1CCOCC2(CCCN(C(=O)c3ccccc3F)C2)C1.O=C(O)C(F)(F)F (centres undefined)	-25.25
O=C(NC1CC1)N1CCC2(CC1)C(=O)NCCN2Cc1ccccc1.O=C(O)C(F)(F)F	5.553
N#Cc1cccc(C(=O)N2CC[C@H]3[C@H]2CCN3CC2CC2)c1.O=C(O)C(F)(F)F	-24.15
Cl.OC1(c2ccc(F)cc2)CCN(Cc2ccccc2N2CCCC2)CC1	3.038
O=C(O)C(F)(F)F.O=S(=O)(c1cccs1)N1CC[C@H](O)[C@@H]1Cc1ccncc1	-2.198
CN(C)Cc1cc(C2CCCCN2S(=O)(=O)Cc2ccccc2)nn1C.Cl (centres undefined)	-25.85
COc1c[nH]c(C(=O)Nc2nc(C(C)(C)C)cs2)cc1=O	39.24
O=C(O)C(F)(F)F.O=C(O)C(F)(F)F.OCCN1CC2(CCN(CC3CC3)CC2)c2ccccc21	-22.04
CN(C)S(=O)(=O)N1CC[C@]2(C[C@@H](Oc3ncccc3F)CO2)C1.O=C(O)C(F)(F)F	7.547
CC(C1CCN(Cc2ccccc2OC(F)F)CC1)N1CCOCC1 (centres undefined)	90.2
Cc1nc2c(c(NCc3cc4ccccc4s3)n1)CCNCC2	-9.753
CN(C)C(CNC(=O)c1cc2c([nH]c1=O)CCCC2=O)c1ccsc1 (centres undefined)	-5.178
OC(CN(Cc1ccccc1)Cc1cscn1)c1cccs1 (centres undefined)	5.463
O=C(O)C(F)(F)F.O=C(O)C(F)(F)F.c1csc(CN2CCC3(CC2)CCN(CC2CC2)CC3)n1	-18.7
O=C(O)C(F)(F)F.O=C(O)C(F)(F)F.O=c1ccc2c(n1Cc1cccnc1)CCN(Cc1ccoc1)CC2	-14.95
Cc1ccnc(NCCSc2nccn2C)n1	9.062
Cl.O=C(c1cccnc1N1CCN(CCO)CC1)N1CCCC1	2.64
Cn1nc(CN2CCCN(C3CCCC3)CC2)c2c(Cl)cccc21	57.91
Cc1cccc(C(=O)N2CCN(c3ccccc3F)CC2)n1	-5.532

Structure (SMILES)	Percent Effect [%]
Cc1cn2c(n1)C(CNCC1=Cc3ccccc3OC1)CCC2 (centres undefined)	28.86
CC(C)(C)c1cc(NC(=O)CN2CCCC2Cn2cncn2)on1 (centres undefined)	2.377
CNC(=O)CCCNc1cc(C)nc2cc(C)nn12	-5.305
O=C(C1=CCCC1)N1CCC2(CC1)CC(Oc1cccnc1)CO2.O=C(O)C(F)(F)F (centres undefined)	-14.4
CC[C@]12CN3C[C@](C)(CN(C1)C3c1[nH]c(=O)[nH]c(=O)c1C)C2=O (some centres undefined)	68.87
O=C(CCC1CCCO1)NCCCO (centres undefined)	-7.133
Cl.Cl.O=C(NCc1cncc2c1CCN(Cc1cccs1)C2)C1CC1	3.264
CC(C)c1cc(N(C)Cc2noc(C3CCCC3)n2)n2nccc2n1	67.06
CCN(Cc1noc(C)n1)C(=O)CC1C(=O)NCCN1CC(C)(C)C (centres undefined)	-17.37
CN1CCCCC1c1ncc2c(n1)CCN(CCCc1ccccc1)C2 (centres undefined)	101.2
O=C(CC1CC1)N[C@@H]1CN(Cc2ccoc2)C[C@@H]2CCCO[C@@H]21	-3.487
Cc1ccsc1CN1CCn2c(COc3cccnc3)cnc2C1C.O=C(O)C(F)(F)F.O=C(O)C(F)(F)F (centres undefined)	9.479
CCN1C[C@@H]2[C@@H](OC)CCN(S(=O)(=O)c3ccccc3)[C@@H]2C1.O=C(O)C(F)(F)F	-5.885
Cc1cccc(NC(=O)c2csc(NCC(C)C)n2)n1	-0.3454
CC(=O)OC1CN(c2nc3c(C)cccc3s2)C1	-13.72
Cc1nc(CNCC2Cn3nncc3CO2)cs1.O=C(O)C(F)(F)F (centres undefined)	3.892
Cc1cnccc1-c1cnn(CCNC(=O)c2cccnc2)c1C1CC1.Cl	-20.8
COC(=O)CCc1c(C)nc2cc(O)nn2c1C	-4.051
COc1ccc(CN2CCC3(CC2)CCN(CC(=O)N(C)C)C3=O)cc1.O=C(O)C(F)(F)F	1.282
CN(C)Cc1ccc(C(=O)N2CCCC(COc3ccc(F)cc3)C2)o1 (centres undefined)	1.225
